# Source: PubChem BioAssay (NCI)
# Compounds without any hit were thinned out: in the full panel of roughly 79,000, 15% have a hit. Unmarked numbers belong to inactive results. Calls of active or inactive are those of the source. Cut-off read from the data, not from the text of the source: active = growth inhibition above about 70%; inactive = the rest.
# Key:
# [1] = NCI Yeast Anticancer Drug Screen. Data for the rad50 strain (AID 155);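 note: 0% = growth of vehicle-only cultures of the same strain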; conditions: S. cerevisiae rad50 strain growth inhibition; at 50.0 µM; hits give high values
# Procedure, shortened: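 DNA repair mutant yeast, compound exposure, growth read-out; inhibition is taken relative to vehicle.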
# [2] = NCI Yeast Anticancer Drug Screen. Data for the mec2-1 strain (AID 157); conditions: S. cerevisiae mec2-1 strain, at 50.0 µM, hits give high values
# Procedure, shortened: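 Growth inhibition is read against vehicle-treated controls after compound exposure of the mec2-1 yeast strain, which is defective in DNA damage repair or cell cycle control.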
# [3] = NCI Yeast Anticancer Drug Screen. Data for the sgs1 mgt1 strain (AID 161);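 note: 0% = growth of cultures given vehicle only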; conditions: S. cerevisiae sgs1 mgt1 strain, at 50.0 µM, hits give high values
# Procedure, shortened: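 This yeast growth screen uses a strain with defined DNA-repair lesions; compound-treated growth is compared with vehicle-treated growth.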
# [4] = NCI Yeast Anticancer Drug Screen. Data for the cln2 rad14 strain (AID 165);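 note: 0% = growth equal to vehicle treated cultures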; conditions: S. cerevisiae cln2 rad14 strain, at 50.0 µM, hits give high values
# Procedure, shortened: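 Growth inhibition, relative to vehicle-treated controls, is the read-out. The test organism is a yeast strain with defined genetic alterations, cln2 rad14.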
# [5] = NCI Yeast Anticancer Drug Screen. Data for the bub3 strain (AID 167); conditions: S. cerevisiae bub3 mutant strain, at 50.0 µM, hits give high values
# Procedure, shortened: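 In this screen, a yeast mutant lacking normal mitotic checkpoint function is challenged with compound. Relative growth versus vehicle gives the inhibition value.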
# [6] = NCI Yeast Anticancer Drug Screen. Data for the mlh1 rad18 strain (AID 175); conditions: S. cerevisiae mlh1 rad18 strain growth inhibition; at 50.0 µM; hits give high values
# Procedure, shortened: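 Cells of a genetically altered yeast strain, deficient in DNA damage repair, were treated with compound. Their growth was then compared with that of vehicle-treated cultures to give inhibition.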
SMILES,growth inhibition [1],growth inhibition [2],growth inhibition [3],growth inhibition [4],growth inhibition [5],growth inhibition [6]
CC(C#N)OCCO (stereo unspecified),9.3%,-2.3%,7.85%,-1.85%,-6.7%,5.15%
c1ccc2c[n+](CCCC[n+]3ccc4ccccc4c3)ccc2c1,46.5%,17.1%,22.4%,12.4%,41.8%,44.8%
O=Cc1ccc(OCCCOc2ccc([N+](=O)[O-])cc2)cc1,-5.1%,1.6%,11.3%,-12.1%,33.1%,42%
NC1=NN(O)C2=CC(Br)C=CC2=N1 (stereo unspecified),10.3%,-7.4%,11.6%,7.55%,43.1%,22.4%
COc1c2cc(C(C)(C)C)cc1CSCc1cc(C(C)(C)C)cc(c1OC)CCCCC2,-1.25%,-3.4%,16.2%,-14.1%,-14.6%,-1.6%
CCc1cc2c(c3c1CCCC3=O)CC1(C2)Cc2cc(CC)c3c(c2C1)C(=O)CCC3,6.05%,-9.9%,-3.6%,5.4%,10.7%,4.5%
Cc1occc1C(=S)Nc1ccc(Cl)c(/C=N/OC2CCCC2)c1,13.2%,26.1%,25.1%,30.7%,19.3%,18.8%
COC(=O)C1CC=CCC1 (stereo unspecified),23.1%,-8.05%,6.85%,14.2%,1.15%,32.4%
CCOC(=O)c1nc(SC)sc1NC(=O)c1ccccc1[N+](=O)[O-],21.2%,-4.6%,-8.75%,11.6%,3%,-2.65%
CC(=O)c1cc(C(C)(C)C)ccc1O,17.8%,4.8%,7.8%,9.65%,26.1%,12.8%
O=C1C=C(c2ccccc2)C(=O)C(c2ccccc2)=C1c1ccccc1,73.2% (active),88.2% (active),88.8% (active),80% (active),78.2% (active),89.6% (active)
CCOC(=O)C1(C(=O)OCC)CCCN1C(=O)[C@H](CNC(=O)OC(C)(C)C)NC(=O)OCc1ccccc1,32.1%,12.8%,-10.9%,-0.45%,-30.1%,-79.8%
Cc1ccc(C2C(Cl)C(=O)N2NC(=O)c2ccc(N)cc2)cc1 (stereo unspecified),-50.4%,-21.5%,-61.1%,-46.8%,-27.4%,-42%
CCCCCCCCCCCCCCCC(=O)Oc1ccc(/C(CC)=C(/CC)c2ccc(OC(=O)CCCCCCCCCCCCCCC)cc2)cc1,16.1%,-8.1%,8.55%,1.85%,8.65%,4.25%
CN(C)C=Nc1ccn(C2CC(F)C(CO)O2)c(=O)n1 (stereo unspecified),4.55%,13.2%,-22.4%,-7.85%,8.8%,13%
O=C(Nc1nccs1)c1cc(C2=CC=CC([N+](=O)[O-])C=C2)nc(=S)[nH]1 (stereo unspecified),-12.9%,-18.5%,-23.8%,-8.45%,-8.65%,-7.6%
COC(=O)[C@]1(NC(=O)c2ccccc2)C[C@H]1C=O,21%,15.2%,14.4%,10.9%,9.6%,-54.8%
CCOc1ccc(/C=N/NC(=O)CCCCCCCCC(=O)N/N=C/c2ccc(OCC)c(OC)c2)cc1OC,-25.6%,-5.1%,-27.1%,-27.6%,-1.45%,-8.35%
CN(C)S(=O)(=O)N1CCOCC1,9.3%,-6.65%,-1.15%,11.2%,-2.8%,4.8%
C=C1C(=O)C23C(O)CC4C5(C)CCCC4(C(O)OC5)C2C(OC(C)=O)CC1C3O (stereo unspecified),10.3%,8.45%,11.4%,10.1%,-7.3%,0.75%
CCCCOC(=O)C12CCCCC1O2 (stereo unspecified),-29.1%,-29.9%,-12.8%,2.55%,-29.1%,-0.55%

SMILES,growth inhibition [1],growth inhibition [2],growth inhibition [3],growth inhibition [4],growth inhibition [5],growth inhibition [6]
OC1COC2CC(Nc3ccccn3)OC12 (stereo unspecified),-36.8%,-41.2%,-15.8%,0%,-10.2%,-13.6%
OCc1c(CO)c(C(F)(F)F)n2c1CCC2,9.9%,-4.1%,9.15%,-14.3%,9.65%,2.55%
Cc1c(C(=O)O)c2ccccc2[nH]c1=O,-2.85%,-1.25%,2.85%,-40%,-13.2%,2.5%
CSCCC(N)C(=O)NCCNc1ccc(NCCNC(=O)C(N)CCSC)c2c1C(=O)c1ccccc1C2=O (stereo unspecified),-8.05%,-0.9%,-29%,-0.5%,-30.4%,-44.4%
CC(C)(C)N(O)c1ccc(P(=O)(c2ccccc2)c2ccccc2)cc1,23.4%,15.4%,12.3%,-4.7%,-2.35%,11.8%
CCc1cccc[n+]1CC(=O)c1ccccc1,-23.5%,5.85%,-0.85%,-41.8%,39.7%,12%
CC1O[C@@]2(CC[C@H]3[C@@H]4CCC5=CC(=O)CC[C@]5(C)[C@H]4CC[C@@]32C)C1=O (stereo partly specified),-0.55%,4.95%,11.4%,-16.8%,26.9%,25.9%
c1ccc2c3nnc(c2c1)SCCSCCCSCCS3,-24.4%,-31.4%,-2.2%,-5.25%,8.65%,-30.4%
CCCCCCCCCCCCOC1C(COCCN2CCCCC2)OC2OC(C)(C)OC21 (stereo unspecified),92.6% (active),93.4% (active),89.7% (active),90% (active),88% (active),90.2% (active)
CCOc1ccc(N)c([N+](=O)[O-])c1,4.65%,21.9%,22.9%,-34.4%,-7.75%,3.1%
O=C1NC2=NN=C(c3ccc(Br)cc3)CN2NC12c1ccccc1-c1ccccc12,-21.6%,-15.8%,-13.8%,21.6%,-14.2%,4.2%
O=P(c1ccccc1)(c1ccccc1)c1ccccc1OCc1cccc(COc2ccccc2P(=O)(c2ccccc2)c2ccccc2)n1,-7.05%,-7.5%,-11.7%,-21.9%,-2.6%,31.1%
O=c1c2[nH]cnc2ncn1Cc1ccccc1,0.95%,1.35%,0.3%,-32.5%,-20.6%,-6.25%
O=C1/C(=C/c2ccc(O)cc2)CCc2ccc([N+](=O)[O-])cc21,-10.3%,-1.15%,9.45%,13.8%,-0.8%,-55.4%
CC(=O)CCCCc1ccccc1,-1.45%,-8.45%,-9.3%,-71.6%,-9.2%,-1%
CC(=O)CC(=O)NCC#N,27.9%,15.8%,23.9%,25.6%,11.8%,24.6%
CC/C(=N\NC(=O)c1ccncc1)c1ccc(Cl)cc1,1.1%,9.05%,-3.15%,17.9%,2.9%,-1.95%
OC1OCc2cc3ccccc3cc21 (stereo unspecified),21.4%,-0.95%,-8.35%,3.6%,-7.8%,3.65%
COC1=CC(O)(CC(N)=O)c2ccccc2C1=O (stereo unspecified),-5.3%,-8.65%,10.6%,-11.4%,-23.9%,4.85%
Cc1cc(C)c([N+](=O)[O-])cc1[N+](=O)[O-],7.5%,5.5%,9.45%,-1.25%,-3.4%,5.15%
